According to PubChem BioAssay (Tox21):
Inconclusive results are not listed. Unmarked numbers belong to inactive results. Calls of active or inactive are those of the source. The call rests on the fitted dose curve; in most records, active means well fitted cell-killing curve with a large enough effect in the repeat runs; inconclusive means weak or mixed curves, or effect the other way; inactive means no such curve, though single readings can be large or run the other way.

test: qHTS assay to identify small molecule agonists of the estrogen receptor alpha (ER-alpha) signaling pathway in the presence of an antagonist - cell viability counter screen (AID 1259386); conditions: VM7Luc4E2 viability, CellTiter-Fluor fluorescence, 22 h; series mostly up to 92.4 µM;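 further: cells exposed to compounds for 22 h at 37 °C before the viability read; nearly all actives have a fitted effect of over 30% in size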
From the text: National Center for Advancing Translational Sciences [NCATS]
NIH Chemical Genomics Center [NCGC]
U.S. Environmental Protection Agency [EPA]
National Institutes of Environmental Health Sciences [NIEHS]
National Toxicology Program [NTP]
U.S. Food and Drug Administration [FDA]
Estrogen receptor (ER), a member of nuclear hormone receptor plays an important role in development, metabolic homeostasis and reproduction. Two subtypes of ER, ER-alpha and ER-beta, have similar expression patterns with some uniqueness in both types. Endocrine disrupting chemicals (EDCs) and their interactions with steroid hormone receptors like ER causes disruption of normal endocrine function. Therefore, it is important to understand the effect of environmental chemicals in ER signaling pathway. For identifying ER agonists, VM7Luc4E2 cell line has been used in the current assay.
VM7Luc4E2 cell line (provided by Denison MS, University of California) endogenously expresses full-length ER-alpha and is stably transfected with a plasmid containing four estrogen responsive elements (ERE) upstream of a luciferase reporter gene. This current screening for measuring luciferase reporter gene activity using VM7Luc4E2 cells against Tox21 10K library collection is a confirmation study on agonist mode screening in presence of ER-antagonist (ICI-182,780) at 10.0nM final concentration. The cytotoxicity of the compounds was tested in parallel by measuring the cell viability using CellTiter-Fluor assay system (Promega, Madison, WI) in the same wells.
Tox21 Assay Protocol Summary:
VM7Luc4E2 cells were cultured in phenol red free assay medium containing 10% charcoal stripped FBS for 5 days prior to the assay. The cells were dispensed at 4,000 cells in 4uL of assay medium per well into white wall/solid-bottom 1536-well plates (Corning Life Sciences, Corning, NY) using a Multidrop Combi (Thermo Fisher Scientific Inc., Waltham, MA) dispenser. After the assay plates were incubated at 37C and 5% CO2 for 24hr, 1uL of 10.0nM (final concentration) ICI-182,780 or assay buffer was added using two separate tips of Flying Reagent Dispenser (FRD, Aurora Discovery, San Diego, CA). Then 23nL of compounds dissolved in DMSO at 15 concentrations and positive controls or DMSO only was transferred to the assay plates by a Pintool station (Wako, San Diego, CA). The assay plates were incubated at 37C and 5% CO2 for 22hr. After 21hr incubation at 37C, 1uL/well CellTiter-Fluor reagent (Promega Corporation, Madison, WI) was added to each well using FRD and after 1hr incubation at 37C and 5% CO2, the fluorescence signal was measured on ViewLux plate reader (PerkinElmer, Shelton, CT).
On the % scale 0 is the no-effect control and ±100 the full control effect.

SMILES	outcome	activity change, negative = cytotoxicity
CCCCCCCCCCCCCBr	inactive	–
CCC(=O)CC	inactive	–
NCC1(Cc2noc(=O)[nH]2)CCCCC1	inactive	–
C/C=C(\C)C(=O)OCCc1ccccc1	inactive	–
CC/C=C\CCOC(=O)c1ccccc1O	inactive	–
CC/C(C)=N\O[Si](C)(O/N=C(\C)CC)O/N=C(\C)CC	inactive	–
O=Cc1cc2ccccc2o1	inactive	–
CCC(=O)c1c(O)cc(O)cc1O	inactive	–
Cc1c(N)cccc1Cl	inactive	–
O=C(O)CSCC(=O)NC1CCSC1=O (stereo not given)	inactive	–
CC(C)c1ccc(C=O)cc1	inactive	–
C=CCSSCCC	inactive	–
OC[C@H]1O[C@@H](O[C@@H]2[C@@H](CO)O[C@](O)(CO)[C@H]2O)[C@H](O)[C@@H](O)[C@H]1O	inactive	–
O=C(O)CONC(=O)c1ccccc1	inactive	–
CCCCC1CCC(O)CC1 (stereo not given)	inactive	–
CC1=C(O)C(=O)C(C)O1 (stereo not given)	inactive	–
C=C(C)C1CC=C(C)C(=O)C1 (stereo not given)	inactive	–
CCO[Si](CC)(OCC)OCC	inactive	–
CC(C)CCOC(=O)c1ccccc1	inactive	–
CCOCCOCC	inactive	–

SMILES	outcome	activity change, negative = cytotoxicity
COc1nc(N)nc2nc[nH]c12	inactive	–
CCCCOC(=O)[C@H](C)O	inactive	–
CC(=O)OCC(=O)Nc1cc(C#N)cc(NC(=O)COC(C)=O)c1Cl	inactive	–
CO[Si](CCCn1c(=O)n(CCC[Si](OC)(OC)OC)c(=O)n(CCC[Si](OC)(OC)OC)c1=O)(OC)OC	inactive	–
CCCCSCCCC	inactive	–
CCC(C)OC(C)CC (stereo not given)	inactive	–
CCOc1cccc(N)c1	inactive	–
COc1cc2c(cc1OC)CN(C(=O)[C@H](C)N[C@@H](CCc1ccccc1)C(=O)O)[C@H](C(=O)O)C2	inactive	–
CO/N=C(/C(=O)N[C@@H]1C(=O)N2C(C(=O)[O-])=C(C[n+]3ccn4ncccc43)CS[C@H]12)c1nsc(N)n1	inactive	–
C/C(=C1\CCOC(=O)S1)N(C=O)Cc1cnc(C)nc1N	inactive	–
ONc1ccccc1	inactive	–
O=C1CCC(=O)N1Cl	inactive	–
CCC/C=C(\C=O)CC	inactive	–
CC1(C)Cc2cccc(N)c2O1	inactive	–
CC1=NN(c2ccc(S(=O)(=O)O)cc2)C(=O)C1	inactive	–
COC(=O)/C=C\C(=O)O	inactive	–
N[C@@H](Cc1ccc(O)cc1)C(=O)O	–	1.69% [at 8.39 µM]
O=C=NCC1CCCC(CN=C=O)C1 (stereo not given)	inactive	–
CCCSSCCC	inactive	–
CC(C)NC(=O)c1ccc(C=O)cc1	inactive	–
